# PAD4 inh – inhibitors of human PAD4. Q9UM07. recombinant PAD4, RCA probe fluorescence polarization. inhibition, % at 6.36 µM. 330,000 tested, 0.41% active;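 active = percent inhibition above a cutoff equal to the mean of all tested compounds plus 3 SD, cut at about 15% in these data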;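 note: 0% = PAD4 with RCA probe and DMSO and 100% = probe without PAD4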
# LYPLA1 counter – LYPLA1 (human) inhibition in PME1 counter-screen | O75608 | recombinant LYPLA1, FP-Rh probe fluorescence polarization | inhibition, % at 5.9 µM | AID 2174 | 320,000 tested, 0.16% active;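 active = inhibition above the mean of all tested compounds plus 3 SD, set per campaign, cut at about 14% in these data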;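 note: inhibitors block serine hydrolase probe labeling of LYPLA1 so polarization falls; 0% = enzyme with DMSO and 100% = wells lacking LYPLA1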
# Target sequence (O75608 whole entry, looked up): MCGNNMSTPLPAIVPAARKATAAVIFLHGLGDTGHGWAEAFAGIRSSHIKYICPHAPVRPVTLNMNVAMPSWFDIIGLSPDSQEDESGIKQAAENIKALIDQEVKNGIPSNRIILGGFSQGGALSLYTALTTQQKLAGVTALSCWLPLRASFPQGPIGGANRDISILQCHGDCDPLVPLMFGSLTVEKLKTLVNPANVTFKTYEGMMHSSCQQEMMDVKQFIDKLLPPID
# GSTO1 counter – counter-screen for RBBP9 inhibitors: inhibitors of human GSTO1 | recombinant GSTO1, activity-based probe fluorescence polarization | inhibition, % at 5.96 µM | 300,000 tested, 1.1% active;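 active = inhibition above the campaign mean inhibition plus 3 SD, cut at about 35% in these data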;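 note: 0% = GSTO1-1 with DMSO and 100% = wells lacking GSTO1-1 enzyme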
# Target sequence (P78417 whole entry, looked up): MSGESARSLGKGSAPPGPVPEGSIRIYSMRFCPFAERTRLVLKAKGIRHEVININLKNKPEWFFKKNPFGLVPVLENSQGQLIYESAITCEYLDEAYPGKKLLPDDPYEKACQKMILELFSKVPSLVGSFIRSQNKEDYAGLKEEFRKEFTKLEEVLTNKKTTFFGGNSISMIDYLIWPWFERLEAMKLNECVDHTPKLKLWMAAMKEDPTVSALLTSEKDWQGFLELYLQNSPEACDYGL
# LYPLA2 counter – blocks human lysophospholipase 2, a PME1 counter-screen | O95372 | recombinant LYPLA2, FP-Rh probe fluorescence polarization | inhibition, % at 5.9 µM | 320,000 tested, 0.38% active | AID 2177;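 active = inhibition above the screen-wide mean plus 3 SD, limit set per campaign, cut at about 26% in these data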;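 note: 0% = LYPLA2 with DMSO and 100% = wells lacking LYPLA2 enzyme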
# Fam108B inh – blocks mouse Fam108B hydrolase in RBBP9 counter-screen; 300,000 tested, 0.33% active; inhibition, % at 9.51 µM; AID 1947; recombinant Fam108B, FP-Rh probe fluorescence polarization;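 active = inhibition above the screen mean inhibition plus 3 SD, computed separately per campaign, cut at about 18% in these data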;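 note: inhibitors lower polarization as less probe binds the enzyme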
# PME-1 primary – PME-1 (human) inhibition. recombinant PME-1, FP-Rh probe fluorescence polarization. inhibition, % at 5.9 µM. 320,000 tested, 0.53% active;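 active = inhibition above the campaign mean of all compounds plus 3 SD, cut at about 26% in these data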;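 note: competitive labeling of PME-1 active site by serine hydrolase directed probe; 0% = PME-1 with DMSO and 100% = wells lacking PME-1 enzyme; inhibitors block probe labeling so polarization falls and inhibition rises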
# PAD4 confirm – confirmation of human PAD4 inhibitors; shares compounds with PAD4 inh; recombinant PAD4, RCA probe fluorescence polarization; inhibition, % at 6.36 µM; 1,200 tested, 28% active;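 active = mean inhibition across replicates above the hit cutoff set by the earlier primary screen, cut at about 15% in these data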;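 note: inhibitors block active-site labeling by the probe so polarization falls; 0% = PAD4 with probe and DMSO and 100% = probe without PAD4 enzyme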
# Numbers without * were called inactive; · = no result given; ! = repeats disagree. In the library only some 1.8% were active in any assay of this set; here they are far more common.
SMILES,PAD4 inh,LYPLA1 counter,GSTO1 counter,LYPLA2 counter,Fam108B inh,PME-1 primary,PAD4 confirm
Cc1cc(N/N=C/c2ccccc2O)c2ccccc2n1,-2.2,-4.4,-3.8,2.2,9.1,5.7,·
Cc1ccc(COC(=O)c2nn(C)c(=O)c3ccccc23)cc1,25.3*,-0.2,10.5,3.1,-1.4,-4.8,2.0
c1ccc(C[n+]2csc3ccccc32)cc1,23.4*,2.5,10.6,0.0,-1.5,2.8,33.9*
C=CCOc1ccc(C(=O)c2ccccc2)c(OCC(=O)NC2(C#N)CCCC2)c1,-3.6,-2.2,-4.8,-5.9,-2.0,6.3,·
O=C(CCNc1cccc(F)c1)c1cccc([N+](=O)[O-])c1,-2.4,0.0,-3.0,5.0,-3.5,-3.4,·
c1ccc(Nc2ccccc2Nc2ccccn2)nc1,29.5*,8.1,6.1,11.2,2.0,4.1,3.2
CC(C)=CCN1CCN(Cc2c[nH]c3ccccc23)CC1CCO (configuration not stated),1.7,-1.9,18.3,2.9,-2.1,-4.5,·
Cc1noc(C)c1S(=O)(=O)NCc1ccc2c(c1)OCO2,25.4*,1.8,4.7,-1.7,4.1,-1.1,0.0
CC(/C=N/NC(=O)c1ccc2nc(C)[nH]c2c1)=C\c1ccccc1,0.1,-2.9,-6.0,-6.0,-1.9,-3.8,·
CC[n+]1c(/C=C/N(C)c2ccccc2)oc2ccc(Cl)cc21,-12.1,-1.1,3.0,1.3,-1.2,-2.4,·
C=C(C)C1CCC(C)=C1CC(C)(C)/C=N\n1cnnc1 (configuration not stated),0.2,-4.4,0.8,-8.3,-0.1,2.7,·
O=C(NCC(=O)N(c1cccc(F)c1)C(C(=O)NC1CCCC1)c1ccncc1)c1cccs1 (configuration not stated),18.3*,-0.9,0.0,-0.2,4.2,-2.9,-0.2
C(=N\Nc1nc2ccccc2s1)/c1cccs1,1.8,0.6,-0.2,4.2,9.4,21.9,·
CCC(C)n1c(NC(=O)c2ccccc2)c(C#N)c2nc3ccccc3nc21 (configuration not stated),28.9*,-5.4,24.5,-11.3,-8.1,-5.0,-17.5
COc1ccc(CC(NC(C)=O)C(=O)NC2CCN(S(=O)(=O)c3ccc(NC(C)=O)cc3)CC2)c(OC)c1 (configuration not stated),2.2,-0.9,1.0,-8.4,-2.1,-2.1,·
CCCCn1c(N)c(N(CC)C(=O)c2cccc(S(=O)(=O)N3CCN(C)CC3)c2)c(=O)[nH]c1=O,1.0,3.9,8.2,-0.3,0.6,-5.9,·
CCOC(=O)C1CCN(CC(=O)N2CCc3ccccc32)CC1,37.9*,2.9,-0.9,-1.1,2.0,2.0,2.0
N#Cc1ccc(/C=N/NC(=S)Nc2ccc(S(=O)(=O)N3CCOCC3)cc2)cc1,-2.9,-0.2,-15.2,4.0,-0.9,-0.9,·
c1ccc2c(c1)Cn1nnnc1-2,33.0*,-3.1,2.7,-3.5,3.8,4.3,-2.5
Cc1nnc(N/N=C/c2cc([N+](=O)[O-])c(N3CCC(C)CC3)cc2N2CCC(C)CC2)n1N,44.0*,-0.8,32.3,16.5,11.7,4.7,2.8
COC(=O)c1ccc(C(=O)NCCCCO)cc1,-0.6,1.8,2.1,0.2,3.3,7.7,·
Cc1ccc(-c2nn(-c3ccccc3)cc2C=O)o1,16.6*,-2.2,5.4,1.7,3.6,1.3,2.4
CCc1nnc(N/N=C/c2ccccc2Cl)n1N,35.6*,1.1,24.5,-1.8,0.0,-8.5,1.2
CC(=O)Nc1ccc(S(=O)(=O)Nc2nc3ccccc3nc2Nc2ccc(O)c(C(=O)O)c2)cc1,3.1,-2.0,27.5,2.6,7.4,-9.5,·
CC1SC(=S)N(c2ccc(N(C)C)cc2)C1=O (configuration not stated),15.1*,-2.7,14.7,5.1,-4.4,3.5,3.3
CCOc1ccc(N2C(=O)CC(Sc3ccccc3C(=O)O)C2=O)c([N+](=O)[O-])c1 (configuration not stated),26.2*,-1.8,14.4,-3.1,4.7,6.8,12.6
Cc1nnc2sc(-c3cccc(F)c3)nn2c1=O,-0.1,-0.5,6.4,-0.2,-1.2,6.9,·
COCCCNc1nc2ccccc2nc1NS(=O)(=O)c1cccs1,16.0*,-0.8,-3.5,-3.9,-2.1,2.4,-10.6
CC(=O)N1CCN(C(=O)c2ccc(NS(=O)(=O)c3ccc4c(c3)OCCO4)cc2)CC1,-2.1,0.3,-9.0,2.5,2.0,2.6,·
COc1cc(=O)[nH]c(SCC(=O)Nc2nc3c(s2)CCCC3)n1,3.4,0.5,3.5,-2.0,-2.9,-2.4,·

# High-throughput results: PubChem BioAssay, The Scripps Research Institute Molecular Screening Center
